Numbering of substitutions follows the chain as printed.

Sequences and labels used below:
B1: GCATCCTA (ssRNA)
RNA 1: GAGUUCUACAGUCCGACGAUCCCAACGCAUCCUACACCUGGAAUUCUCGGGUGCCAA
RNA 2: UGGAGUGUGACAAUGGUGUUUG
DNA 1: GATCGTCGGACTGTAGAACTC
DNA 2: TTGGCACCCGAGAATTCCA
modifications: constant regions annealed to DNA blockers; guide miR-122 5' phosphate
B2: ACACTTCG (ssRNA)
RNA 1: B1 RNA 1 with G27A, U30C, C31U, C32U, U33C, A34G
RNA 2: UGGAGUGUGACAAUGGUGUUUG
DNA 1: GATCGTCGGACTGTAGAACTC
DNA 2: TTGGCACCCGAGAATTCCA
modifications: constant regions annealed to DNA blockers; guide miR-122 5' phosphate
B3: GCGTCCTG (ssRNA)
RNA 1: B1 RNA 1 with A29G, A34G
RNA 2: UGGAGUGUGACAAUGGUGUUUG
DNA 1: GATCGTCGGACTGTAGAACTC
DNA 2: TTGGCACCCGAGAATTCCA
modifications: constant regions annealed to DNA blockers; guide miR-122 5' phosphate
B4: GCGTCCCG (ssRNA)
RNA 1: B1 RNA 1 with A29G, U33C, A34G
RNA 2: UGGAGUGUGACAAUGGUGUUUG
DNA 1: GATCGTCGGACTGTAGAACTC
DNA 2: TTGGCACCCGAGAATTCCA
modifications: constant regions annealed to DNA blockers; guide miR-122 5' phosphate
B5: GCGCTTCG (ssRNA)
RNA 1: B1 RNA 1 with A29G, U30C, C31U, C32U, U33C, A34G
RNA 2: UGGAGUGUGACAAUGGUGUUUG
DNA 1: GATCGTCGGACTGTAGAACTC
DNA 2: TTGGCACCCGAGAATTCCA
modifications: constant regions annealed to DNA blockers; guide miR-122 5' phosphate
B6: GTATTCTG (ssRNA)
RNA 1: B1 RNA 1 with C28U, C31U, A34G
RNA 2: UGGAGUGUGACAAUGGUGUUUG
DNA 1: GATCGTCGGACTGTAGAACTC
DNA 2: TTGGCACCCGAGAATTCCA
modifications: constant regions annealed to DNA blockers; guide miR-122 5' phosphate
B7: GTACCTCG (ssRNA)
RNA 1: B1 RNA 1 with C28U, U30C, C32U, U33C, A34G
RNA 2: UGGAGUGUGACAAUGGUGUUUG
DNA 1: GATCGTCGGACTGTAGAACTC
DNA 2: TTGGCACCCGAGAATTCCA
modifications: constant regions annealed to DNA blockers; guide miR-122 5' phosphate
B8: GTGCCTCG (ssRNA)
RNA 1: B1 RNA 1 with C28U, A29G, U30C, C32U, U33C, A34G
RNA 2: UGGAGUGUGACAAUGGUGUUUG
DNA 1: GATCGTCGGACTGTAGAACTC
DNA 2: TTGGCACCCGAGAATTCCA
modifications: constant regions annealed to DNA blockers; guide miR-122 5' phosphate
B9: GCGCTCTG (ssRNA)
RNA 1: B1 RNA 1 with A29G, U30C, C31U, A34G
RNA 2: UGGAGUGUGACAAUGGUGUUUG
DNA 1: GATCGTCGGACTGTAGAACTC
DNA 2: TTGGCACCCGAGAATTCCA
modifications: constant regions annealed to DNA blockers; guide miR-122 5' phosphate
B10: GCGTCTTG (ssRNA)
RNA 1: B1 RNA 1 with A29G, C32U, A34G
RNA 2: UGGAGUGUGACAAUGGUGUUUG
DNA 1: GATCGTCGGACTGTAGAACTC
DNA 2: TTGGCACCCGAGAATTCCA
modifications: constant regions annealed to DNA blockers; guide miR-122 5' phosphate
B11: GCGCCTTG (ssRNA)
RNA 1: B1 RNA 1 with A29G, U30C, C32U, A34G
RNA 2: UGGAGUGUGACAAUGGUGUUUG
DNA 1: GATCGTCGGACTGTAGAACTC
DNA 2: TTGGCACCCGAGAATTCCA
modifications: constant regions annealed to DNA blockers; guide miR-122 5' phosphate
B12: ATGCTCTA (ssRNA)
RNA 1: B1 RNA 1 with G27A, C28U, A29G, U30C, C31U
RNA 2: UGGAGUGUGACAAUGGUGUUUG
DNA 1: GATCGTCGGACTGTAGAACTC
DNA 2: TTGGCACCCGAGAATTCCA
modifications: constant regions annealed to DNA blockers; guide miR-122 5' phosphate
B13: ATGTTCTA (ssRNA)
RNA 1: B1 RNA 1 with G27A, C28U, A29G, C31U
RNA 2: UGGAGUGUGACAAUGGUGUUUG
DNA 1: GATCGTCGGACTGTAGAACTC
DNA 2: TTGGCACCCGAGAATTCCA
modifications: constant regions annealed to DNA blockers; guide miR-122 5' phosphate
B14: ACACCTCG (ssRNA)
RNA 1: B1 RNA 1 with G27A, U30C, C32U, U33C, A34G
RNA 2: UGGAGUGUGACAAUGGUGUUUG
DNA 1: GATCGTCGGACTGTAGAACTC
DNA 2: TTGGCACCCGAGAATTCCA
modifications: constant regions annealed to DNA blockers; guide miR-122 5' phosphate
B15: GTGCCCTG (ssRNA)
RNA 1: B1 RNA 1 with C28U, A29G, U30C, A34G
RNA 2: UGGAGUGUGACAAUGGUGUUUG
DNA 1: GATCGTCGGACTGTAGAACTC
DNA 2: TTGGCACCCGAGAATTCCA
modifications: constant regions annealed to DNA blockers; guide miR-122 5' phosphate
B16: ATATCCCG (ssRNA)
RNA 1: B1 RNA 1 with G27A, C28U, U33C, A34G
RNA 2: UGGAGUGUGACAAUGGUGUUUG
DNA 1: GATCGTCGGACTGTAGAACTC
DNA 2: TTGGCACCCGAGAATTCCA
modifications: constant regions annealed to DNA blockers; guide miR-122 5' phosphate
B17: GCATTCCG (ssRNA)
RNA 1: B1 RNA 1 with C31U, U33C, A34G
RNA 2: UGGAGUGUGACAAUGGUGUUUG
DNA 1: GATCGTCGGACTGTAGAACTC
DNA 2: TTGGCACCCGAGAATTCCA
modifications: constant regions annealed to DNA blockers; guide miR-122 5' phosphate
B18: GTACTTTG (ssRNA)
RNA 1: B1 RNA 1 with C28U, U30C, C31U, C32U, A34G
RNA 2: UGGAGUGUGACAAUGGUGUUUG
DNA 1: GATCGTCGGACTGTAGAACTC
DNA 2: TTGGCACCCGAGAATTCCA
modifications: constant regions annealed to DNA blockers; guide miR-122 5' phosphate
B19: GTGCCCCG (ssRNA)
RNA 1: B1 RNA 1 with C28U, A29G, U30C, U33C, A34G
RNA 2: UGGAGUGUGACAAUGGUGUUUG
DNA 1: GATCGTCGGACTGTAGAACTC
DNA 2: TTGGCACCCGAGAATTCCA
modifications: constant regions annealed to DNA blockers; guide miR-122 5' phosphate
B20: GCACTTCG (ssRNA)
RNA 1: B1 RNA 1 with U30C, C31U, C32U, U33C, A34G
RNA 2: UGGAGUGUGACAAUGGUGUUUG
DNA 1: GATCGTCGGACTGTAGAACTC
DNA 2: TTGGCACCCGAGAATTCCA
modifications: constant regions annealed to DNA blockers; guide miR-122 5' phosphate
B21: GTGCTTTA (ssRNA)
RNA 1: B1 RNA 1 with C28U, A29G, U30C, C31U, C32U
RNA 2: UGGAGUGUGACAAUGGUGUUUG
DNA 1: GATCGTCGGACTGTAGAACTC
DNA 2: TTGGCACCCGAGAATTCCA
modifications: constant regions annealed to DNA blockers; guide miR-122 5' phosphate
B22: ACGCTTTA (ssRNA)
RNA 1: B1 RNA 1 with G27A, A29G, U30C, C31U, C32U
RNA 2: UGGAGUGUGACAAUGGUGUUUG
DNA 1: GATCGTCGGACTGTAGAACTC
DNA 2: TTGGCACCCGAGAATTCCA
modifications: constant regions annealed to DNA blockers; guide miR-122 5' phosphate

Chain of AGO2 L192P (Q9UKV8 whole entry L192P/S387D/S824A/S828D/S831D/S834A): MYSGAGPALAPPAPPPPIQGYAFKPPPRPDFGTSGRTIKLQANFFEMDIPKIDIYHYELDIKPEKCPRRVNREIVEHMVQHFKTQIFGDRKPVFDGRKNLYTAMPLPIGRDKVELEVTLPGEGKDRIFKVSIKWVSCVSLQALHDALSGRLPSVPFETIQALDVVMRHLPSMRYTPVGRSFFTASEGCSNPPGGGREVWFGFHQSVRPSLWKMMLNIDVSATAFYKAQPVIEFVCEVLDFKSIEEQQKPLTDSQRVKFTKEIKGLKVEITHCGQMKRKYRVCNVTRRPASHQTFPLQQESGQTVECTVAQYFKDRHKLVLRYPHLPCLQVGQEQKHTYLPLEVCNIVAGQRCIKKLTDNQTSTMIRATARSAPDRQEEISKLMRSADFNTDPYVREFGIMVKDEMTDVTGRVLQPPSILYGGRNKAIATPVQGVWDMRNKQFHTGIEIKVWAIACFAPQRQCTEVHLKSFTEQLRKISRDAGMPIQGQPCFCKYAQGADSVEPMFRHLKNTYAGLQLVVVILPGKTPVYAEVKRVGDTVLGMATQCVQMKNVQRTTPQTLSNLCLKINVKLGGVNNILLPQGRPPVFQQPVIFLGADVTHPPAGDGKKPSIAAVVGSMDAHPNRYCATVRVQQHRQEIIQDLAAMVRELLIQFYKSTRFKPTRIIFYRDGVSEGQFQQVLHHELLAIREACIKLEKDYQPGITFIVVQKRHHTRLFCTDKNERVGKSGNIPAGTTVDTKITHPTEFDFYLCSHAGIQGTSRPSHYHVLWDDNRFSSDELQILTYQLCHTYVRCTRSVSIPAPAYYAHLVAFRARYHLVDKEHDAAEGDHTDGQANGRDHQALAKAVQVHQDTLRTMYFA
Chain of AGO2 T357M (Q9UKV8 whole entry T357M/S387D/S824A/S828D/S831D/S834A): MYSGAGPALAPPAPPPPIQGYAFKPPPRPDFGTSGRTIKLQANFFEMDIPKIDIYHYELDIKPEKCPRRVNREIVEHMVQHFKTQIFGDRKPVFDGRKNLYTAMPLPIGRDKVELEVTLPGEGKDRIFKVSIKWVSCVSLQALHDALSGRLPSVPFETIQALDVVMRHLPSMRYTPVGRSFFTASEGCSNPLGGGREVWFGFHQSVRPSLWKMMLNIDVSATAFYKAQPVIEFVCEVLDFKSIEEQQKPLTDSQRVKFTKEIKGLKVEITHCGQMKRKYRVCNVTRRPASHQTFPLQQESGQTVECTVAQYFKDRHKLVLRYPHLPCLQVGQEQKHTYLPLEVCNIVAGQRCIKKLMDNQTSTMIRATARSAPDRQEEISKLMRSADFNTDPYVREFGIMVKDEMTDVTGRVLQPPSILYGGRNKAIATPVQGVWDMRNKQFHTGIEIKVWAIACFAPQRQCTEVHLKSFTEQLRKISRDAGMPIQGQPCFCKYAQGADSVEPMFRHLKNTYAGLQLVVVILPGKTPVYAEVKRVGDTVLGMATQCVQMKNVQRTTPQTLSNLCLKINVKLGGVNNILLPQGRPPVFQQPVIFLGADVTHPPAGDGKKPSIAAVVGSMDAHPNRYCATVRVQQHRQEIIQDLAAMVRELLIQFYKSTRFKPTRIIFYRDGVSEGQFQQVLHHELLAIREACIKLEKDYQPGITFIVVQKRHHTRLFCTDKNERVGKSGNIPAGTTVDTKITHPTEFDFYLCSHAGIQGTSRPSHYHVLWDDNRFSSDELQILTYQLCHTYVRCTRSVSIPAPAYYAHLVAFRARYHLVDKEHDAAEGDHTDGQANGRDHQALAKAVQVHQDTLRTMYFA

One experiment addresses AGO2 L192P (Homo sapiens, UniProt Q9UKV8 1-859, L192P;S387D;S824A;S828D;S831D;S834A). Kind of experiment: RNA Bind-n-Seq (nitrocellulose filter binding and sequencing); miR-122 guide loaded in AGO2; 60 min incubation; 30 mM Tris pH 8.0, 100 mM potassium acetate, 2 mM magnesium acetate, 0.5 mM TCEP, 0.005% NP-40, 0.01 mg/ml yeast tRNA; 3 nM AGO2-miR-122, 100 nM RNA library; 60; high values mean tight binding. The following applies: protein: recombinant; tags: His6 (N-terminal, pFastBac HTA). Put shortly: (§1)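 Fold enrichment is each target's read fraction divided by its read fraction in the input library. Sf9 insect cells expressed His-tagged AGO2 from baculovirus; the protein was loaded with a synthetic guide RNA and purified by Ni-NTA and a biotinylated capture oligo. The bound RNA was extracted, reverse-transcribed, barcode-amplified and sequenced on Illumina.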
Regarding B1, the binding signal is 0.47 fold enrichment over input.
Still for that read-out and setting: for B2 the value was 0.433 fold enrichment over input.
As for B3, the binding signal is 0.38 fold enrichment over input.
With B4, the binding signal was 0.366 fold enrichment over input.
Regarding B5, the binding signal is 0.354 fold enrichment over input.
As to B6, the binding signal is 0.39 fold enrichment over input.
With B7, the binding signal was 0.347 fold enrichment over input.
Take B8: the binding signal was 0.431 fold enrichment over input.
For the molecule B9, the binding signal was 0.371 fold enrichment over input.
Turning to B10, the binding signal is 0.395 fold enrichment over input.
With B11, the binding signal was 0.365 fold enrichment over input.
With B12, the binding signal was 0.443 fold enrichment over input.
Same read-out and setting: next, B13: 0.469 fold enrichment over input; B14: 0.412 fold enrichment over input; B15: 0.425 fold enrichment over input.
On to B16, for which the binding signal is 0.335 fold enrichment over input.
Consider B17, for which the binding signal was 0.436 fold enrichment over input.
On to B18, for which the binding signal was 0.365 fold enrichment over input.
Same read-out and setting: for B19 the value was 0.406 fold enrichment over input; for B20, 0.348 fold enrichment over input.
B21: the binding signal is 0.489 fold enrichment over input.
On the same count and under the same terms, next, B22: 0.468 fold enrichment over input.

The target in a further experiment is AGO2 A367P (Homo sapiens, UniProt Q9UKV8 1-859, A367P;S387D;S824A;S828D;S831D;S834A). The description is as above. Particulars: protein: recombinant; tags: His6 (N-terminal, pFastBac HTA). The method, boiled down: as §1
Chain of AGO2 A367P (Q9UKV8 whole entry A367P/S387D/S824A/S828D/S831D/S834A): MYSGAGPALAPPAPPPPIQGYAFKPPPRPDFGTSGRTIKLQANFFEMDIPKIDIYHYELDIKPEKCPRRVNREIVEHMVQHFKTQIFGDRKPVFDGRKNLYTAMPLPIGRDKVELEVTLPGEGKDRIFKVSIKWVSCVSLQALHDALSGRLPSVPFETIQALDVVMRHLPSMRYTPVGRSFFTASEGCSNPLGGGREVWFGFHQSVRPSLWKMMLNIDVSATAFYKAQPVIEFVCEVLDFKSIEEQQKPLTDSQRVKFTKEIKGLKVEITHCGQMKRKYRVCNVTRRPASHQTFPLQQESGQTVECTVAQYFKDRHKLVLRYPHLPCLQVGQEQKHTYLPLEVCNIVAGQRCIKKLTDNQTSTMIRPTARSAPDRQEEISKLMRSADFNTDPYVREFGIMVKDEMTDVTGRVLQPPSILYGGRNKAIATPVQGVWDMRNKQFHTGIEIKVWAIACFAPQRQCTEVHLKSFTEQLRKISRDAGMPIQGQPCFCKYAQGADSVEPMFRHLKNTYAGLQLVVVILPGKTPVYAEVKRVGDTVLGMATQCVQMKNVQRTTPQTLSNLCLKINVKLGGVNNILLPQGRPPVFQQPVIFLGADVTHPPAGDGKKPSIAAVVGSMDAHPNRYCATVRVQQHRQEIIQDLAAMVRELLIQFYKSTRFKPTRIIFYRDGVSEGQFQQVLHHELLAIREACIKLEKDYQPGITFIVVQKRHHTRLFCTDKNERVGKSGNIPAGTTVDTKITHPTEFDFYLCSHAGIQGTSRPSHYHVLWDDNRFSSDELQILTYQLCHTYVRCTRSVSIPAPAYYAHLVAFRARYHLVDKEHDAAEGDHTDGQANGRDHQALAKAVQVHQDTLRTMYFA
As for B1, the binding signal is 0.168 fold enrichment over input.
The same measure, in the same setting: next, B2: 0.201 fold enrichment over input.
On the same count and under the same terms, next, B3: 0.156 fold enrichment over input; B4: 0.15 fold enrichment over input; B5: 0.148 fold enrichment over input.
The same measure, in the same setting: next, B6: 0.139 fold enrichment over input; B7: 0.125 fold enrichment over input.
In the case of B8, the binding signal was 0.162 fold enrichment over input.
In the case of B9, the binding signal is 0.163 fold enrichment over input.
On to B10, for which the binding signal is 0.141 fold enrichment over input.
For the molecule B11, the binding signal is 0.15 fold enrichment over input.
In the case of B12, the binding signal is 0.171 fold enrichment over input.
Still for that read-out and setting: for B13 the value was 0.206 fold enrichment over input; for B14, 0.179 fold enrichment over input; for B15, 0.161 fold enrichment over input.
Still for that read-out and setting: for B17 the value was 0.171 fold enrichment over input; for B18, 0.121 fold enrichment over input; for B19, 0.159 fold enrichment over input.
With B20, the binding signal is 0.147 fold enrichment over input.
Turning to B21, the binding signal was 0.185 fold enrichment over input.
Take B22: the binding signal was 0.195 fold enrichment over input.

The next experiment concerns the target AGO2 T357M (Homo sapiens, UniProt Q9UKV8 1-859, T357M;S387D;S824A;S828D;S831D;S834A). The description is as above. The following applies: protein: recombinant; tags: His6 (N-terminal, pFastBac HTA). The method, boiled down: as §1
As for B1, the binding signal was 0.563 fold enrichment over input.
Still for that read-out and setting: for B2 the value was 0.541 fold enrichment over input; for B3, 0.56 fold enrichment over input; for B4, 0.539 fold enrichment over input.
The same measure, in the same setting: for B5 the value was 0.531 fold enrichment over input; for B6, 0.506 fold enrichment over input; for B7, 0.419 fold enrichment over input.
For the molecule B8, the binding signal is 0.57 fold enrichment over input.
Same read-out and setting: next, B9: 0.565 fold enrichment over input; B10: 0.547 fold enrichment over input.
Still for that read-out and setting: for B11 the value was 0.532 fold enrichment over input; for B12, 0.526 fold enrichment over input.
Consider B13, for which the binding signal was 0.606 fold enrichment over input.
The same measure, in the same setting: for B14 the value was 0.471 fold enrichment over input; for B15, 0.581 fold enrichment over input; for B16, 0.422 fold enrichment over input.
As to B17, the binding signal is 0.548 fold enrichment over input.
Still for that read-out and setting: next, B18: 0.46 fold enrichment over input.
On the same count and under the same terms, for B19 the value was 0.568 fold enrichment over input; for B20, 0.471 fold enrichment over input.
For B21, the binding signal is 0.644 fold enrichment over input.
On to B22, for which the binding signal is 0.588 fold enrichment over input.

The target of another experiment is AGO2 F182del (Homo sapiens, UniProt Q9UKV8 1-859, S387D;S824A;S828D;S831D;S834A;del182-182). The experiment is described as above. The following applies: protein: recombinant; tags: His6 (N-terminal, pFastBac HTA). The method, boiled down: as §1
Chain of AGO2 F182del (Q9UKV8 other isoform, or with tags, fused parts or gaps S387D;S824A;S828D;S831D;S834A;del182-182): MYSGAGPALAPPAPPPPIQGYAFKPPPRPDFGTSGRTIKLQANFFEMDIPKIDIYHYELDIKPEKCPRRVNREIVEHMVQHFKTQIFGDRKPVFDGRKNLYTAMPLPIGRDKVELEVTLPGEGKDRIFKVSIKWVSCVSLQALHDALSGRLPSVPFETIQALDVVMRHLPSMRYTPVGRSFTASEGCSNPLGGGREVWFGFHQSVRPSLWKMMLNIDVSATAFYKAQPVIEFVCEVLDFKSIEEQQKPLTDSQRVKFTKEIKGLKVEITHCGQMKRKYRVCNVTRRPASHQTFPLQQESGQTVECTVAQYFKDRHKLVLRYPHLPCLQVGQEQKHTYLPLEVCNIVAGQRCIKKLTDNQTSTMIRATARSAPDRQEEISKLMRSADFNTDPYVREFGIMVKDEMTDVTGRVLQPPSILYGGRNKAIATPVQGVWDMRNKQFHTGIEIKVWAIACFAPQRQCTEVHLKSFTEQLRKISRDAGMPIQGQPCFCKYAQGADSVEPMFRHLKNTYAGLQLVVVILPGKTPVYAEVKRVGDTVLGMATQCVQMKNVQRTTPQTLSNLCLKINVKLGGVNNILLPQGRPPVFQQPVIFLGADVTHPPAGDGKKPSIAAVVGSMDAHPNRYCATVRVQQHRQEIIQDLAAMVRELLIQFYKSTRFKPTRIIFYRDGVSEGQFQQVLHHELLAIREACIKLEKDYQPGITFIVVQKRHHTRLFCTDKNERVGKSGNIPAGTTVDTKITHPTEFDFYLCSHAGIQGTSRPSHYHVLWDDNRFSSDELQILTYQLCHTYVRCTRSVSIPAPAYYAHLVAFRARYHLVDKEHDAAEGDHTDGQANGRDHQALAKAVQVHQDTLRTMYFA
Regarding B2, the binding signal is 0.152 fold enrichment over input.
As for B13, the binding signal was 0.182 fold enrichment over input.
On the same count and under the same terms, for B14 the value was 0.256 fold enrichment over input; for B22, 0.135 fold enrichment over input.

(Values after article PMC12529666, “Dysregulation of AGO2-miRNA dynamics underlies the AGO2-associated Lessel–Kreienkamp syndrome”.)
